Measurements published in the supplement of paper PMC4022240.
± gives the standard deviation.

T1: HaloTag-ATRX ADD domain (163-292)
T1 chain: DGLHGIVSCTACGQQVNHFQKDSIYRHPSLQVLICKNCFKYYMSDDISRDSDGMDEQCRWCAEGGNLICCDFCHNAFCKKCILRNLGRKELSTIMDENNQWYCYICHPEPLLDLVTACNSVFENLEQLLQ


Molecular target: T1, HaloTag-ATRX ADD domain (163-292)
Test: peptide microarray binding signal (635 nm), min-max normalized on array (fraction of array maximum); higher = stronger binding
Conditions: peptide region: Unmod H1 variant; binder concentration: 50 nM
How it was run: (§1)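 Two probe formats were used for 1 h at 4°C: biotin-labelled HaloTag reader fusions (10 nM to 1 μM) with streptavidin-Alexa Fluor 647, and rabbit histone antibodies (1:10,000 to 1:2,000) with anti-rabbit Alexa 647. Both were applied to nitrocellulose arrays of histone 13-mer peptide–cellulose conjugates printed in triplicate with a Cy3 tracer and blocked overnight at 4°C. Signal was read at 635 nm and misprints at 532 nm on an Axon GenePix 4000B. Binding signal is expressed as the triplicate-spot mean intensity, min-max scaled for each library.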

Binder | peptide microarray binding signal
TKTKATGASKKLK [Unmod H1 variant T K T K A T G A S K K L K] | 0.032 ± 0.02
LNKKASSVETKPG [Unmod H1 variant L N K K A S S V E T K P G] | 0.0199 ± 0.0032
GTGASGSFKLNKK [Unmod H1 variant G T G A S G S F K L N K K] | 0.01633 ± 0.00015
TKPGASKVATKTK [Unmod H1 variant T K P G A S K V A T K T K] | 0.0164 ± 0.00041
KKLKKATGASKKS [Unmod H1 variant K K L K K A T G A S K K S] | 0.0152 ± 0.00029
SKKSVKTPKKAKK [Unmod H1 variant S K K S V K T P K K A K K] | 0.0224 ± 0.0075
KSSKNPKKPKTVK [Unmod H1 variant K S S K N P K K P K T V K] | 0.0196 ± 0.0037
KTVKPKKVAKSPA [Unmod H1 variant K T V K P K K V A K S P A] | 0.0149 ± 0.00058
KSPAKAKAVKPKA [Unmod H1 variant K S P A K A K A V K P K A] | 0.0194 ± 0.0034
KAKKPAATRKSSK [Unmod H1 variant K A K K P A A T R K S S K] | 0.0344 ± 0.02

Same assay, conditions: peptide region: Unmod H1 variant; binder concentration: 500 nM

Binder | peptide microarray binding signal
TKTKATGASKKLK [Unmod H1 variant T K T K A T G A S K K L K] | 0.0136 ± 0.00069
LNKKASSVETKPG [Unmod H1 variant L N K K A S S V E T K P G] | 0.0256 ± 0.00069
GTGASGSFKLNKK [Unmod H1 variant G T G A S G S F K L N K K] | 0.00986 ± 0.0013
TKPGASKVATKTK [Unmod H1 variant T K P G A S K V A T K T K] | 0.0137 ± 0.0012
KKLKKATGASKKS [Unmod H1 variant K K L K K A T G A S K K S] | 0.00691 ± 0.0006
SKKSVKTPKKAKK [Unmod H1 variant S K K S V K T P K K A K K] | 0.00633 ± 9.9e-05
KSSKNPKKPKTVK [Unmod H1 variant K S S K N P K K P K T V K] | 0.0061 ± 0.00013
KTVKPKKVAKSPA [Unmod H1 variant K T V K P K K V A K S P A] | 0.0041 ± 5.8e-05
KSPAKAKAVKPKA [Unmod H1 variant K S P A K A K A V K P K A] | 0.00619 ± 0.00021
KAKKPAATRKSSK [Unmod H1 variant K A K K P A A T R K S S K] | 0.0133 ± 0.00041

Molecular target: HaloTag-ING2 PHD (mouse Ing2 200-280)
Test: as above
Conditions: peptide region: Unmod H1 variant; binder concentration: 10 nM
How it was run: as §1

Binder | peptide microarray binding signal
TKTKATGASKKLK [Unmod H1 variant T K T K A T G A S K K L K] | 0.00257 ± 9.1e-05
LNKKASSVETKPG [Unmod H1 variant L N K K A S S V E T K P G] | 0.00776 ± 0.0013
GTGASGSFKLNKK [Unmod H1 variant G T G A S G S F K L N K K] | 0.00251 ± 5.1e-05
TKPGASKVATKTK [Unmod H1 variant T K P G A S K V A T K T K] | 0.00215 ± 5e-05
KKLKKATGASKKS [Unmod H1 variant K K L K K A T G A S K K S] | 0.00161 ± 6.7e-05
SKKSVKTPKKAKK [Unmod H1 variant S K K S V K T P K K A K K] | 0.00113 ± 3.2e-05
KSSKNPKKPKTVK [Unmod H1 variant K S S K N P K K P K T V K] | 0.00185
KTVKPKKVAKSPA [Unmod H1 variant K T V K P K K V A K S P A] | 0.001552 ± 9.3e-06
KSPAKAKAVKPKA [Unmod H1 variant K S P A K A K A V K P K A] | 0.00167 ± 3.4e-05
KAKKPAATRKSSK [Unmod H1 variant K A K K P A A T R K S S K] | 0.00227 ± 5.2e-05

Same assay, conditions: peptide region: Unmod H1 variant; binder concentration: 100 nM

Binder | peptide microarray binding signal
TKTKATGASKKLK [Unmod H1 variant T K T K A T G A S K K L K] | 0.00829 ± 0.00095
LNKKASSVETKPG [Unmod H1 variant L N K K A S S V E T K P G] | 0.0114 ± 0.00013
GTGASGSFKLNKK [Unmod H1 variant G T G A S G S F K L N K K] | 0.00539 ± 0.00089
TKPGASKVATKTK [Unmod H1 variant T K P G A S K V A T K T K] | 0.00694 ± 0.00026
KKLKKATGASKKS [Unmod H1 variant K K L K K A T G A S K K S] | 0.0034 ± 0.00046
SKKSVKTPKKAKK [Unmod H1 variant S K K S V K T P K K A K K] | 0.00206 ± 0.00011
KSSKNPKKPKTVK [Unmod H1 variant K S S K N P K K P K T V K] | 0.003543 ± 3.1e-05
KTVKPKKVAKSPA [Unmod H1 variant K T V K P K K V A K S P A] | 0.00369 ± 0.00015
KSPAKAKAVKPKA [Unmod H1 variant K S P A K A K A V K P K A] | 0.0159 ± 0.014
KAKKPAATRKSSK [Unmod H1 variant K A K K P A A T R K S S K] | 0.0068 ± 0.00046

Molecular target: anti-H3K4me3 antibody ab8580
Test: as above
Conditions: peptide region: Unmod H1 variant; binder concentration: 1:2,000 dilution
How it was run: as §1

Binder | peptide microarray binding signal
TKTKATGASKKLK [Unmod H1 variant T K T K A T G A S K K L K] | 0.000642 ± 2.2e-05
LNKKASSVETKPG [Unmod H1 variant L N K K A S S V E T K P G] | 0.00126 ± 7.1e-05
GTGASGSFKLNKK [Unmod H1 variant G T G A S G S F K L N K K] | 0.000547 ± 1.9e-05
TKPGASKVATKTK [Unmod H1 variant T K P G A S K V A T K T K] | 0.00117 ± 0.00015
KKLKKATGASKKS [Unmod H1 variant K K L K K A T G A S K K S] | 0.000396 ± 1.2e-05
SKKSVKTPKKAKK [Unmod H1 variant S K K S V K T P K K A K K] | 0.000359 ± 9.7e-06
KSSKNPKKPKTVK [Unmod H1 variant K S S K N P K K P K T V K] | 0.000774 ± 1.4e-05
KTVKPKKVAKSPA [Unmod H1 variant K T V K P K K V A K S P A] | 0.0005286 ± 5.1e-06
KSPAKAKAVKPKA [Unmod H1 variant K S P A K A K A V K P K A] | 0.000283
KAKKPAATRKSSK [Unmod H1 variant K A K K P A A T R K S S K] | 0.000755 ± 1.4e-05

Same assay, conditions: peptide region: Unmod H1 variant; binder concentration: 1:10,000 dilution

Binder | peptide microarray binding signal
TKTKATGASKKLK [Unmod H1 variant T K T K A T G A S K K L K] | 0.001027 ± 1e-05
LNKKASSVETKPG [Unmod H1 variant L N K K A S S V E T K P G] | 0.00165 ± 3.2e-05
GTGASGSFKLNKK [Unmod H1 variant G T G A S G S F K L N K K] | 0.00114 ± 3e-05
TKPGASKVATKTK [Unmod H1 variant T K P G A S K V A T K T K] | 0.00097 ± 9.9e-06
KKLKKATGASKKS [Unmod H1 variant K K L K K A T G A S K K S] | 0.000856 ± 8.9e-06
SKKSVKTPKKAKK [Unmod H1 variant S K K S V K T P K K A K K] | 0.000628 ± 6.7e-06
KSSKNPKKPKTVK [Unmod H1 variant K S S K N P K K P K T V K] | 0.000913
KTVKPKKVAKSPA [Unmod H1 variant K T V K P K K V A K S P A] | 0.000799 ± 8.3e-06
KSPAKAKAVKPKA [Unmod H1 variant K S P A K A K A V K P K A] | 0.000571 ± 1.1e-05
KAKKPAATRKSSK [Unmod H1 variant K A K K P A A T R K S S K] | 0.00103 ± 2.1e-05

Molecular target: anti-H3K9me3 antibody ab8898
Test: as above
Conditions: peptide region: Unmod H1 variant; binder concentration: 1:2,000 dilution
How it was run: as §1

Binder | peptide microarray binding signal
TKTKATGASKKLK [Unmod H1 variant T K T K A T G A S K K L K] | 0.000181
LNKKASSVETKPG [Unmod H1 variant L N K K A S S V E T K P G] | 0.000921 ± 2e-05
GTGASGSFKLNKK [Unmod H1 variant G T G A S G S F K L N K K] | 0.0003926 ± 3.9e-06
TKPGASKVATKTK [Unmod H1 variant T K P G A S K V A T K T K] | 0.000302 ± 6.2e-06
KKLKKATGASKKS [Unmod H1 variant K K L K K A T G A S K K S] | 0.000257 ± 2.5e-05
SKKSVKTPKKAKK [Unmod H1 variant S K K S V K T P K K A K K] | 0.000121 ± 1.3e-06
KSSKNPKKPKTVK [Unmod H1 variant K S S K N P K K P K T V K] | 0.000181
KTVKPKKVAKSPA [Unmod H1 variant K T V K P K K V A K S P A] | 0.000121 ± 2.7e-06
KSPAKAKAVKPKA [Unmod H1 variant K S P A K A K A V K P K A] | 0.000196 ± 2.1e-06
KAKKPAATRKSSK [Unmod H1 variant K A K K P A A T R K S S K] | 0.000211 ± 2.2e-06

Same assay, conditions: peptide region: Unmod H1 variant; binder concentration: 1:10,000 dilution

Binder | peptide microarray binding signal
TKTKATGASKKLK [Unmod H1 variant T K T K A T G A S K K L K] | 0.000519 ± 5.6e-06
LNKKASSVETKPG [Unmod H1 variant L N K K A S S V E T K P G] | 0.00127 ± 4.6e-05
GTGASGSFKLNKK [Unmod H1 variant G T G A S G S F K L N K K] | 0.00121 ± 3.2e-05
TKPGASKVATKTK [Unmod H1 variant T K P G A S K V A T K T K] | 0.000692 ± 7.3e-06
KKLKKATGASKKS [Unmod H1 variant K K L K K A T G A S K K S] | 0.000461
SKKSVKTPKKAKK [Unmod H1 variant S K K S V K T P K K A K K] | 0.000577 ± 6.2e-06
KSSKNPKKPKTVK [Unmod H1 variant K S S K N P K K P K T V K] | 0.00075 ± 7.9e-06
KTVKPKKVAKSPA [Unmod H1 variant K T V K P K K V A K S P A] | 0.000461
KSPAKAKAVKPKA [Unmod H1 variant K S P A K A K A V K P K A] | 0.000577 ± 6.2e-06
KAKKPAATRKSSK [Unmod H1 variant K A K K P A A T R K S S K] | 0.00075 ± 7.9e-06
